Results on 22 compounds are retold here after PubChem BioAssay (EPA / NIEHS).

The target of assay [1] is Estrogen receptor (Homo sapiens) (UniProt P03372). Kind of assay: OT_ER_ERaERa_1440: Odyssey Thera (OT) 24-hour HEK293T Protein-Complementation Assay for Estrogen Receptor-alpha/-alpha Homodimer (AID 2283349).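 Further: hits raise fluorescence above DMSO for agonists and antagonists alike.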 An outline of the steps: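 Cells (HEK293T) carrying the fragment-tagged ERα LBD (aa 310-547) pair are treated with chemical for 24 hours. Nuclear and/or cytoplasmic fluorescence is then quantified on a laser scanning cytometer. Activity is scored as signal gain against DMSO.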

Assay [2] shares this target. As to the kind of experiment: OT_ER_ERaERa_0480: Odyssey Thera (OT) 8-hour HEK293T Protein-Complementation Assay for Estrogen Receptor-alpha/-alpha Homodimer (AID 2283351).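 Further: rise in fluorescence from reassembled reporter fragments on ERα LBD homodimer in nucleus or whole cell.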 An outline of the steps:
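Read-out: fluorescence intensity rise relative to DMSO, nuclear for agonists, nuclear plus cytoplasmic for antagonists. Construct is the ERα LBD (aa 310-547) homodimer fragment-complementation pair, stably expressed in HEK293T; exposure 8 h.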

The target in assay [3] is T1, Estrogen receptor (Homo sapiens) + Estrogen receptor beta (Homo sapiens) (UniProt P03372+Q92731). As to the kind of experiment: OT_ER_ERaERb_1440: Odyssey Thera (OT) 24-hour HEK293T Protein-Complementation Assay for Estrogen Receptor-alpha/-beta Homodimer (AID 2283356).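 Further: heteromer of ER alpha and ER beta binding domains; hits raise reporter fluorescence and both agonists and antagonists give an increase.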 Summed up: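 24 h exposure; HEK293T PCA cells with ERα/ERβ LBD fragments; signal rise in nuclear or whole-cell fluorescence over vehicle.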

The target of assay [4] is bovine Estrogen Receptor (ER), ESR1 (gene 407238) (UniProt P49884). Kind of assay: NVS_NR_bER: NovaScreen (NVS) Nuclear Receptor Binding Assay for bovine Estrogen Receptor (ER) (AID 2283345).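 Further: actives lower the bound radioligand count which means they displace the ER ligand.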 Summed up: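 Displacement of a radioligand from estrogen receptor in bovine uterine membrane preparations; scintillation signal taken at 18 hours, DMSO as baseline. Single-concentration duplicates (25 uM) preceded concentration-response follow-up of actives.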

For assay [5], the target named is chimpanzee Androgen Receptor (AR), AR (gene 747460) (UniProt O97775). As to the kind of experiment: NVS_NR_cAR: NovaScreen (NVS) Nuclear Receptor Binding Assay for chimpanzee Androgen Receptor (AR) (AID 2283346).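 Further: a loss of bound radioligand signal versus DMSO counts as binding.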 Summed up: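 Radioligand binding to chimpanzee AR expressed in Sf9/Sf21 cells, cell-free, measured 72 h after dosing by lysate-based scintillation counting. Loss of signal vs DMSO; initial duplicate screen at 25 uM, actives retested in concentration series.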

Assay [6] concerns the target T1, Estrogen receptor (Homo sapiens) + Estrogen receptor beta (Homo sapiens). As to the kind of experiment: OT_ER_ERaERb_0480: Odyssey Thera (OT) 8-hour HEK293T Protein-Complementation Assay for Estrogen Receptor-alpha/-beta Heterodimer (AID 2283352). Summed up:
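Human HEK293T cells were treated for 8 hours and receptor heterodimerisation was detected through reconstitution of a fluorescent reporter split between ER-alpha and ER-beta ligand-binding domains. Activity was analysed as gain of signal against DMSO.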

Assay [7] deals with Androgen Receptor/SRC-1 Co-activator, AR (gene 367) (UniProt P10275). Kind of assay: OT_AR_ARSRC1_0960: Odyssey Thera (OT) 16-hour HEK293T Protein-Complementation Assay for Androgen Receptor/SRC-1 Co-activator (AID 2283353).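 Further: actives raise the signal above DMSO so potency reflects increased AR and SRC-1 complex.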 An outline of the steps:
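Readout: 488 nm nuclear-to-cytoplasmic fluorescence ratio from imaging of at least 400 cells per image, 16 h post-dose. Reporter is Venus YFP complementation between AR and SRC-1 fusions, stably expressed in HEK293T; activity scored upward relative to DMSO.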

Assay [8] has the same target. Kind of assay: OT_AR_ARSRC1_0480: Odyssey Thera (OT) 8-hour HEK293T Protein-Complementation Assay for Androgen Receptor/SRC-1 Co-activator (AID 2283354).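 Further: hits raise the complementation signal above DMSO so AC50 marks enhancers.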 Summed up:
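Split-Venus PCA, stable HEK293T, AR/SRC-1 fusions; 8 h exposure. Readout: 488nm N/C fluorescence ratio, ≥400 cells/image; fitted upward vs DMSO baseline.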

Assay [9] has as its target Estrogen receptor (Homo sapiens) (UniProt P03372). Kind of assay: NVS_NR_hER: NovaScreen (NVS) Nuclear Receptor Binding Assay for human Estrogen Receptor (ER) (AID 2283348). Summed up:
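MCF7-derived receptor extract, radiolabelled ligand, competitive displacement. Read: scintillation counts at 18 h. DMSO = negative control/baseline. Primary 25 uM duplicate; follow-up concentration–response.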

Assay [10] has as its target human Constitutive Androstane Receptor (CAR), NR1I3 (gene 9970) (UniProt Q14994). As to the kind of experiment: NVS_NR_hCAR_Antagonist: NovaScreen (NVS) Nuclear Receptor Binding Assay for human Constitutive Androstane Receptor Antagonism (CAR) (AID 2283344). An outline of the steps:
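Single 25 uM duplicate primary screen, with concentration-series follow-up on actives. Cell-free binding format run in antagonist mode, TR-FRET signal taken 1 h post-dose; activity is signal loss relative to DMSO.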

Assay [11] deals with rat Mineralocorticoid Receptor (MR), Nr3c2 (gene 25672) (UniProt P22199). Kind of assay: NVS_NR_rMR: NovaScreen (NVS) Nuclear Receptor Binding Assay for rat Mineralocorticoid Receptor (MR) (AID 2283355). Summed up: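 Radioligand displacement, scintillation readout; tissue source adrenalectomized rat brain supernatant. Read 24 h post-dose. Screened in duplicate at 25 uM, DMSO negative control, controls on every plate; actives re-run in concentration series.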

Assay [12] has as its target Bile acid receptor (Homo sapiens) (UniProt Q96RI1). As to the kind of experiment: NVS_NR_hFXR_Antagonist: NovaScreen (NVS) Nuclear Receptor Binding Assay for human Farnesoid X Receptor Antagonism (FXR) (AID 2283350). Summed up: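 Antagonist-format time-resolved FRET binding assay with extracted human receptor protein, read 1 hour after compound addition. Compounds first screened at 25 uM in duplicate, then actives tested in concentration series, with loss of signal relative to DMSO.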

For assay [13] the target is unchanged. As to the kind of experiment: NVS_NR_hFXR_Agonist: NovaScreen (NVS) Nuclear Receptor Binding Assay for human Farnesoid X Receptor Agonism (FXR) (AID 2283347). An outline of the steps:
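Agonist-mode FXR assay read by time-resolved FRET 1 h after compound addition, using isolated human receptor protein without cells. Duplicate 25 uM single-point primary screen, concentration series for confirmed actives; DMSO as baseline.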

Results filed as inconclusive are left out. Activity calls are given as the source filed them. How the source made its calls: active means hit-call score of the fitted dose curve at least 0.9, where 1 is the maximum; inconclusive means response in the unintended direction; inactive means score below 0.9.

Bile acid receptor (Homo sapiens), sequence (Q96RI1 whole entry, looked up): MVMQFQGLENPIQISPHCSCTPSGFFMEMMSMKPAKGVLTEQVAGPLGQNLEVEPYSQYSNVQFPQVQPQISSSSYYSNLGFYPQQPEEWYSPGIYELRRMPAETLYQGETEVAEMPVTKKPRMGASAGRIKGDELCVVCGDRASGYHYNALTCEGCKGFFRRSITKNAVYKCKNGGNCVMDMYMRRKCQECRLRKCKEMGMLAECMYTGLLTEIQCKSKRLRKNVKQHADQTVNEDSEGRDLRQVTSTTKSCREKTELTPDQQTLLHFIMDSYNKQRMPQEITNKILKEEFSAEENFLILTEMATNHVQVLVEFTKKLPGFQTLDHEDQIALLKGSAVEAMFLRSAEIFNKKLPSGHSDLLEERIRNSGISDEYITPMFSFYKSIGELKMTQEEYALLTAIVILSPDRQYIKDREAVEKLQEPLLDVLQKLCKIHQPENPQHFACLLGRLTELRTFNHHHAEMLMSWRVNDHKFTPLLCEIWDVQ
rat Mineralocorticoid Receptor (MR), Nr3c2 (gene 25672), sequence (P22199 whole entry, looked up): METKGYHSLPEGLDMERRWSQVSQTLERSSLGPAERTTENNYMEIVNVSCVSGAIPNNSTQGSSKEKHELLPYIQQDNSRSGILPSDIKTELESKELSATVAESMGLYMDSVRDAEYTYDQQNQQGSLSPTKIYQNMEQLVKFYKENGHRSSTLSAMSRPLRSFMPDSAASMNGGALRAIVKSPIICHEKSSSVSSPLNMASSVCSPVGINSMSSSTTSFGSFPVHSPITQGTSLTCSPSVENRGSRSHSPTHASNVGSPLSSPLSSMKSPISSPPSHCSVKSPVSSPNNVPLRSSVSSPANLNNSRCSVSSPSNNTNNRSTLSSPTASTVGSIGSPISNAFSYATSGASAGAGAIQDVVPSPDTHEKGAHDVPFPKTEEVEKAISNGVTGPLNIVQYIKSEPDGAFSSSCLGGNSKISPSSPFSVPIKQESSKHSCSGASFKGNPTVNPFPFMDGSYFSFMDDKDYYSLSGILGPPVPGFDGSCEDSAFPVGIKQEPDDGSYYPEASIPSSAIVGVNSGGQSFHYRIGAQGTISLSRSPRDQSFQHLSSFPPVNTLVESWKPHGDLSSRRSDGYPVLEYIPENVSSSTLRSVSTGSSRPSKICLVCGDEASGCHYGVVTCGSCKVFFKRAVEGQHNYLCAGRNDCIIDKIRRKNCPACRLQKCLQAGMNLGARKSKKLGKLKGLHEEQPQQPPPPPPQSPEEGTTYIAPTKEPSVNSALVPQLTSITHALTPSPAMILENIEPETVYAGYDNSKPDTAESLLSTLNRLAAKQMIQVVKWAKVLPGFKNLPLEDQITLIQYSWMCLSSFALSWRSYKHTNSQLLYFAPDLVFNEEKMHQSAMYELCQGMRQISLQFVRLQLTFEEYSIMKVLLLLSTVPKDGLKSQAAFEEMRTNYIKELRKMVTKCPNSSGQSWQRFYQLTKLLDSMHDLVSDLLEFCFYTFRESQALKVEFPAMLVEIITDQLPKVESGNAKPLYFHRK
human Constitutive Androstane Receptor (CAR), NR1I3 (gene 9970), sequence (Q14994 whole entry, looked up): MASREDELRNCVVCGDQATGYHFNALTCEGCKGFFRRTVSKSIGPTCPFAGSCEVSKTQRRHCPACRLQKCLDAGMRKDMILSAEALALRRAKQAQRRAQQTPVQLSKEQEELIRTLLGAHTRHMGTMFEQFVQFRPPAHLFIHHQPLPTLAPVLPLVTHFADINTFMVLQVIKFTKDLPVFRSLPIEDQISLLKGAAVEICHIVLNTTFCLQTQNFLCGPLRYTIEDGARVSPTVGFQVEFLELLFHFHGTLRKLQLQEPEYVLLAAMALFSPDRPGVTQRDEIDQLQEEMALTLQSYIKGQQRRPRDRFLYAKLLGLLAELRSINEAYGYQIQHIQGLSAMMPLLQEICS
Androgen Receptor/SRC-1 Co-activator, AR (gene 367), sequence (P10275 whole entry, looked up, the tested form may be a part): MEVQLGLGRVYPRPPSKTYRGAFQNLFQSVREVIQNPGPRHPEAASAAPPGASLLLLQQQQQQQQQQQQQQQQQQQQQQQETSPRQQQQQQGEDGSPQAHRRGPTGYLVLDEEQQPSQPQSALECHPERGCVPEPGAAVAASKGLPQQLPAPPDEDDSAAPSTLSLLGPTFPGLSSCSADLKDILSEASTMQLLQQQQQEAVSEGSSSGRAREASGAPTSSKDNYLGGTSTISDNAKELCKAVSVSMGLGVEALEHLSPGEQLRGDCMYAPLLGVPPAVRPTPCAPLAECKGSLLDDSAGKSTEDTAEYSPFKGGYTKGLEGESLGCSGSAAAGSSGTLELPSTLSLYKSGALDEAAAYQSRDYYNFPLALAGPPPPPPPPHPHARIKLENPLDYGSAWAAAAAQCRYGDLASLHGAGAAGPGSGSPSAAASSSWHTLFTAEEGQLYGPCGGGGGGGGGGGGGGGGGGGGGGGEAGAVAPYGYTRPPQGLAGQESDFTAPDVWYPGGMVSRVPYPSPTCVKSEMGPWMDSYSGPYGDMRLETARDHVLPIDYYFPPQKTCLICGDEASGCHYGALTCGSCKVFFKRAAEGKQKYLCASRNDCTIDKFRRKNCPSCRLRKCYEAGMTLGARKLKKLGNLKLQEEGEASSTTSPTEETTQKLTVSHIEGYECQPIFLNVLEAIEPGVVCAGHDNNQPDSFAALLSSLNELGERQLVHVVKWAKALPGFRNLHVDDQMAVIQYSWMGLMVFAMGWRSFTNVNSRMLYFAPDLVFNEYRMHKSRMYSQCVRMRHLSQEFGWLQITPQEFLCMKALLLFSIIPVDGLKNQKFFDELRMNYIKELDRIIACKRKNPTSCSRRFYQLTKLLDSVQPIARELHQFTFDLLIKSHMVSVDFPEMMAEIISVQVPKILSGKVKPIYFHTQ
T1 sequence (P03372 whole entry, looked up, the tested form may be a part): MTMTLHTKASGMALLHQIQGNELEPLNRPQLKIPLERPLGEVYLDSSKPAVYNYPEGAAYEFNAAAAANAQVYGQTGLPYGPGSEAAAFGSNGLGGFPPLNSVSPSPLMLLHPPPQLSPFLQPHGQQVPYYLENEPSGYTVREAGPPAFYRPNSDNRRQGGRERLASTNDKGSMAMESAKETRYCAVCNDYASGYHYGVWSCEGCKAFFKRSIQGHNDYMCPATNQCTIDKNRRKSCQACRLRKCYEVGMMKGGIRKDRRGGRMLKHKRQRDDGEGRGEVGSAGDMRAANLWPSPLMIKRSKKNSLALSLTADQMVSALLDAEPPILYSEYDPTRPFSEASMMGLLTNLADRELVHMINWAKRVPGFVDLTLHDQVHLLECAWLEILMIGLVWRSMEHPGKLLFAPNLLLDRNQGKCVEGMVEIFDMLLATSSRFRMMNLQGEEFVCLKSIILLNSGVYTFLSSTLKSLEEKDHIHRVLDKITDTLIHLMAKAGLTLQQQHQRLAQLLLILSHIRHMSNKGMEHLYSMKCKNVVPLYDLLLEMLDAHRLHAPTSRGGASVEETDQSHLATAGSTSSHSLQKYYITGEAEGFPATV
T1 sequence (Q92731 whole entry, looked up, the tested form may be a part): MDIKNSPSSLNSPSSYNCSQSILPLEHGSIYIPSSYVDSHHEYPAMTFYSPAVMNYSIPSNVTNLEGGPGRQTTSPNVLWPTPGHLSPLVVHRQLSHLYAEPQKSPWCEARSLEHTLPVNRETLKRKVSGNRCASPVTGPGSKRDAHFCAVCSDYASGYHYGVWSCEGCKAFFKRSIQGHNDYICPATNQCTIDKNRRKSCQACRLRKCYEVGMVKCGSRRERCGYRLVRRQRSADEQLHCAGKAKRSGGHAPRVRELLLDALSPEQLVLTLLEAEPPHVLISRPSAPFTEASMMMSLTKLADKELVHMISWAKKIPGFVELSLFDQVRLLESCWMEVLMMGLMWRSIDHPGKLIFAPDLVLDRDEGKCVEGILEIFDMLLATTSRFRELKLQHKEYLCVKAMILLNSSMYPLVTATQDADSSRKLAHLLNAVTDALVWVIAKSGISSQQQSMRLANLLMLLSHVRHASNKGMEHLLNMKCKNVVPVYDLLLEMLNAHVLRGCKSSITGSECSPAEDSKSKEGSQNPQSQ
Estrogen receptor (Homo sapiens), sequence (P03372 whole entry, looked up, the tested form may be a part): as the sequence (P03372 whole entry, looked up, the tested form may be a part) above
chimpanzee Androgen Receptor (AR), AR (gene 747460), sequence (O97775 whole entry, looked up): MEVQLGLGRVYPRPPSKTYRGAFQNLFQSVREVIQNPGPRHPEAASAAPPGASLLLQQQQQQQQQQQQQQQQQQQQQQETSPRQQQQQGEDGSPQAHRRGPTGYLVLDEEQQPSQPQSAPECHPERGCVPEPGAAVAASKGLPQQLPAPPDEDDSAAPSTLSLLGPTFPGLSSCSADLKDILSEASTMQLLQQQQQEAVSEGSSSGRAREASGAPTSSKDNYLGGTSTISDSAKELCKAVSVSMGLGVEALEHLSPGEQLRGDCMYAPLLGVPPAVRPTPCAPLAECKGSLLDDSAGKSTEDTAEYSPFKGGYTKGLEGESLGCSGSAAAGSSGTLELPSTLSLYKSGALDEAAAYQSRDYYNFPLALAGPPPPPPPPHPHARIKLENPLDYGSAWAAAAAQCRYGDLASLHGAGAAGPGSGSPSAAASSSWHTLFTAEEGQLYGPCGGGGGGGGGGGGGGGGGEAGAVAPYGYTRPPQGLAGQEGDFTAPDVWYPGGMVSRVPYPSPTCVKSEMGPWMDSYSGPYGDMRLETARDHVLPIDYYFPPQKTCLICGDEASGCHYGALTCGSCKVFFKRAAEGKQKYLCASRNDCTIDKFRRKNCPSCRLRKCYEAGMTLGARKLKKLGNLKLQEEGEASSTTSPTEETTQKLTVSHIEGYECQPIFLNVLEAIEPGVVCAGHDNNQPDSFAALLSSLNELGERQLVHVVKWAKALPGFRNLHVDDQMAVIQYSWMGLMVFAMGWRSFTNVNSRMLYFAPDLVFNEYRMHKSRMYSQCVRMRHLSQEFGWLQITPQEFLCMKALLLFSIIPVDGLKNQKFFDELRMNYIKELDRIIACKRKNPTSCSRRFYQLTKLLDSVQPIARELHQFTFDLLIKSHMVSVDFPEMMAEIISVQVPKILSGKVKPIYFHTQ

On to `COP(=O)(OC)O/C(C)=C/C(=O)N(C)C`, for which the call in assay [1], in assay [2] and in assay [3] was inactive.
Regarding `CC1(C)CON(Cc2ccccc2Cl)C1=O`, the result in assay [1], in [2] and in assay [3] was inactive.
As to `O=c1n(Cl)c(=O)n(Cl)c(=O)n1Cl`, the call in assay [4], in [1], in [2] and in assay [3] was inactive.
As to `CS(=O)(=O)c1cc(C(F)(F)F)ccc1C(=O)c1cnoc1C1CC1`, the result in assay [4], in assay [1], in assay [2] and in [3] was inactive.
In the case of `CC1(C)CCC(=Cc2ccc(Cl)cc2)C1(O)Cn1cncn1` (centres undefined), the AC50 (usually the midpoint of the concentration-response curve, whichever way the signal moves) in [5] was 0.672 µM (active); in [7] it was 16.3 µM (active); in assay [8], 15.5 µM (active). Moreover, the call in [1], in assay [2], in assay [6] and in assay [3] was inactive.
In the case of `CO/N=C(/C1=NOCCO1)c1ccccc1Oc1ncnc(Oc2ccccc2Cl)c1F`, the compound was classed as inactive in assay [1] and in [2].
Take `O=P(O)(O)CCCl`: the call in assay [1] and in assay [2] was inactive.
For the compound `CCSC(=O)N1CCCCCC1`, the outcome in assay [9], in assay [1], in assay [2] and in [3] was inactive.
Regarding `COC(=O)NS(=O)(=O)c1ccc(N)cc1`, the outcome in assay [10], in assay [1], in assay [11] and in assay [3] was inactive.
For `Clc1cccc(C(Cl)(Cl)Cl)n1`, the result in assay [1], in assay [2], in assay [7], in [8] and in [3] was inactive.
Consider `CNC(=O)N(C)c1nnc(C(C)(C)C)s1`, for which the compound was classed as inactive in assay [1], in assay [2] and in [3].
For the compound `CS(=O)(=O)c1ccc(C(=O)C2C(=O)CCCC2=O)c([N+](=O)[O-])c1`, in assay [5], the AC50 was 17.6 µM (active). In addition, the result in assay [1], in [2] and in assay [3] was inactive.
Regarding `CCOc1cc(C(C)(C)C)ccc1C1COC(c2c(F)cccc2F)=N1` (centres undefined), the outcome in [10], in assay [1], in assay [11] and in [3] was inactive. The AC50 in [7] is 20.1 µM (active); in assay [8] it was 20.4 µM (active).
As for `CCNC(=O)NC(=O)C(C#N)=NOC`, the outcome in [1], in assay [12] and in assay [2] was inactive.
`CCOc1nc(C(Cl)(Cl)Cl)ns1`: the result in assay [1], in assay [2], in assay [11] and in [3] was inactive.
Regarding `N#CN=C1SCCN1Cc1ccc(Cl)nc1`, the outcome in assay [1] and in [2] was inactive.
In the case of `Nc1c(Cl)c(Cl)nc(C(=O)O)c1Cl`, the compound was called inactive in assay [1], in [2], in assay [6] and in assay [3].
Take `CCCC(=NOCC)C1=C(O)CC(CC(C)SCC)CC1=O` (centres undefined): the compound was classed as inactive in assay [1], in assay [11] and in [3].
For `COc1cc(OC)nc(NC(=O)NS(=O)(=O)c2ncccc2OCC(F)(F)F)n1`, the compound was called inactive in assay [1], in assay [2] and in [3].
In the case of `CCOc1nc(F)cc2nc(S(=O)(=O)Nc3c(Cl)cccc3Cl)nn12`, the call in assay [10], in [13], in assay [1], in assay [2] and in assay [3] was inactive.
As for `Cc1cc(C)nc(Nc2ccccc2)n1`, the compound was called inactive in assay [1] and in assay [2].
As to `COCc1cnc(C2=NC(C)(C(C)C)C(=O)N2)c(C(=O)O)c1` (centres undefined), the compound was called inactive in [1], in assay [2], in assay [6], in assay [7], in [8] and in assay [3]. The AC50 in assay [12] was 30.3 µM (active).
